Assay results taken from the supplement of paper PMC10105736.
± gives the standard deviation of the averaged measurements.

What was measured:
Assay in all cases: MAPPIT interaction score (arbitrary units); higher = stronger binary interaction signal, active = hit call of the paper;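 active = MAPPIT score above the 99th percentile of random reference set scores in the same batch; inactive = at or below it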
Syp = conditions: MAPPIT configuration: N-N; pair source set: DPIM
Tgi = conditions: MAPPIT configuration: N-N; pair source set: Lit-BM-16
yki = conditions: MAPPIT configuration: N-N; pair source set: Lit-BM-16
Tim17b2 = conditions: MAPPIT configuration: N-C
Tcs6 = conditions: MAPPIT configuration: N-N; pair source set: screen_2
TfIIA-L = conditions: MAPPIT configuration: N-N; pair source set: screen_2
Taf12 = conditions: MAPPIT configuration: N-N; pair source set: Curagen_low_conf
THG = conditions: MAPPIT configuration: N-N; pair source set: screen_2
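Also: HEK293T cells with Epo stimulation, STAT-responsive firefly luciferase reporter, fold induction versus unstimulated cells divided by the larger fold induction of two negative controls lacking either bait or prey.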

B1: grass (protein)
chain: MMIASSLAVLYGIAIVSSMGVQSARADYADDCTTPDGDQGQCMPFSSCRTIEERLTEAQKAGQKVPADYASYLQKALCGEFNGVRHFCCPSANIQHNSKVMSLFKDENFDCGNFLSQRVSNGYEVKLSSRPWMALLRYQQFGESRFLCGGAMISERYILTAAHCVHGLQNDLYEIRLGEHRISTEEDCRQQGRKKKCAPPVVNVGIEKHLIHEKYDARHIMHDIALLKLNRSVPFQKHIKPICLPITDELKEKAEQISTYFVTGWGTTENGSSSDVLLQANVPLQPRSACSQAYRRAVPLSQLCVGGGDLQDSCKGDSGGPLQAPAQYLGEYAPKMVEFGIVSQGVVTCGQISLPGLYTNVGEYVQWITDTMASNGL
MAPPIT interaction score (Syp): -0.0477 (inactive)

B2: sd (protein)
chain: MKNITSSSTCSTGLLQLQNNLSCSELEVAEKTEQQAVGPGTIPSPWTPVNAGPPGALGSADTNGSMVDSKNLDVGDMSDDEKDLSSADAEGVWSPDIEQSFQEALSIYPPCGRRKIILSDEGKMYGRNELIARYIKLRTGKTRTRKQVSSHIQVLARRKLREIQAKIKVQFWQPGLQPSTSQDFYDYSIKPFPQPPYPAGKTSTAVSGDETGIPPSQLPWEGRAIATHKFRLLEFTAFMEIQRDEIYHRHLFVQLGGKPSFSDPLLETVDIRQIFDKFPEKSGGLKDLYEKGPQNAFYLVKCWADLNTDLTTGSETGDFYGVTSQYESNENVVLVCSTIVCSFGKQVVEKVESEYSRLENNRYVYRIQRSPMCEYMINFIQKLKNLPERYMMNSVLENFTILQVMRARETQETLLCIAYVFEVAAQNSGTTHHIYRLIKE
MAPPIT interaction score (Tgi): 0.163 (inactive)
MAPPIT interaction score (yki): 0.822 (inactive)

B3: meigo (protein)
chain: MNLPERSRFVIYAVGIFVCYFLYGIVQEKLTRGRYGEEVQTDGSVGERFTYALALVWVQCLCNYVFAKVLLTIRPQKEDTTNAGSYVACSLTYLLAMVSTNMAMRWVPYPTAVVGKSAKPIPVMILGVLIGRKSYSWTRYACVLTIVLGVILFMYKEGKVSNLPAETTLLGEVLLFLSLSMDGLTGAVQERIRAASAPSGQQMMRAMNFWSTLMLGVAMVFTGEAKEFMYFTIRHPEAWTHLSLIAVCGVLGQFFIFLMVASFGPLACSVVTTTRKFFTVLCSVLLFGNVLIARQWLGAVLVFAALFVDMLYGKKAPLATAKKPPVEGKLSEEKKLNS
MAPPIT interaction score (Tim17b2; pair source set: screen_4): -0.125 (inactive)

B4: CG3792 (protein)
chain: MTDLIRQGALFLMSEKCYDNYFLYHNFLDVPCFKALLSKGLGLAIIAGSVLVKVPQVLKILNSKSGEGINIVGVVLDLLAISFHLSYNFMHGYPFSAWGDSTFLAIQTVTIAVLVLFFNGRKAQSGLFLVGYVVLMYVLNSGLTPMSVLFTIQSCNIPILLVGKLSQAYTNYQAGSTGQLSAATVIMMFAGSVARIFTSIQETGDFMIILTFIASTFANSVILGQLIYYWNKPAGVKVKDSKAKKPKTKKDD
MAPPIT interaction score (Tim17b2; pair source set: screen_3): -0.183 (inactive)

B5: Tcs3 (protein)
chain: MVCALGIEGSANKIGIGIIRDGKVLANVRRTYITPPGEGFLPKETAKHHREAILGLVESSLKEAQLKSSDLDVICYTKGPGMAPPLLVGAIVARTLSLLWNIPLLGVNHCIGHIEMGRLITGAQNPTVLYVSGGNTQVIAYSNKRYRIFGETIDIAVGNCLDRFARIIKLSNDPSPGYNIEQLAKSSNRYIKLPYVVKGMDVSFSGILSYIEDLAEPGKRQNKRKKPQEEEVNNYSQADLCYSLQETIFAMLVEITERAMAHCGSNEVLIVGGVGCNERLQEMMRIMCEERGGKLFATDERYCIDNGLMIAHAGAEMFRSGTRMPFEESYVTQRFRTDEVLVSWRDD
MAPPIT interaction score (Tcs6): 1.93 (inactive)

B6: TfIIA-S-2 (protein)
chain: MNYQHYRATTLGRTLQDTLDEMMERGDITKKIANLVLLRYDKSISTALKDHGTSNMSFTAERLETFRCCDNVWTLILKDAEFREDQHSLKVDVVKIVACLGTDNGNE
MAPPIT interaction score (TfIIA-L): 3.17 ± 3.8

B7: CtsF (protein)
chain: MRLFAAATVALVLLLGQAAGEELAEERAGQAQGDAESTESSETTTDQAVSEPPITLVHVLNPGEREYLSPNLIGVQNIAMTFLPLSMNFVNIIDAFREITAGVRYEILLNALDTKAIQPAEADIVCRLVILEKPWLRTQWGDKHRELVTSNCTDPAVNSVAGDPAEKARLLNEKYVHRSRRSANDILGRHKPYDEEAAKAQLQKSLDKLTAGEGPHYKIVKVYSASRQVDSGILTRIDADLIDGSEEQHRCIVDIWTKVWVRKDEHEITFKCRNQPVVQARHTRSVEWAEKKTHKKHSHRFDKVDHLFYKFQVRFGRRYVSTAERQMRLRIFRQNLKTIEELNANEMGSAKYGITEFADMTSSEYKERTGLWQRDEAKATGGSAAVVPAYHGELPKEFDWRQKDAVTQVKNQGSCGSCWAFSVTGNIEGLYAVKTGELKEFSEQELLDCDTTDSACNGGLMDNAYKAIKDIGGLEYEAEYPYKAKKNQCHFNRTLSHVQVAGFVDLPKGNETAMQEWLLANGPISIGINANAMQFYRGGVSHPWKALCSKKNLDHGVLVVGYGVSDYPNFHKTLPYWIVKNSWGPRWGEQGYYRVYRGDNTCGVSEMATSAVLA
MAPPIT interaction score (Taf12): 0.31 (inactive)

B8: snf (protein)
chain: MEMLPNQTIYINNLNEKIKKEELKKSLYAIFSQFGQILDIVALKTLKMRGQAFVIFKEIGSASNALRTMQGFPFYDKPMQIAYSKSDSDIVAKIKGTFKERPKKVKPPKPAPGTDEKKDKKKKPSSAENSNPNAQTEQPPNQILFLTNLPEETNEMMLSMLFNQFPGFKEVRLVPNRHDIAFVEFTTELQSNAAKEALQGFKITPTHAMKITFAKK
MAPPIT interaction score (THG): 0.333 (inactive)
